Assay results reported in PubChem BioAssay (NCI).
Compounds without any hit were thinned out: in the full panel of roughly 83,000, 20% have a hit.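 Assay: single dose, 48 h. Readout: percent growth (0 = no net growth; negative = cell death). Active: <10.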 Unmarked numbers belong to inactive results. Activity calls are given as the source filed them.

Test system: HL-60(TB) leukemia
Experiment: NCI-60 one-dose screen, 48 h (100 = growth as untreated, 0 = no growth, -100 = all killed)
Details: 10 µM unless noted

Row | Structure (SMILES) | growth
1 | COc1cc(C=C2C(=O)N(C)C(=O)N(C)C2=O)cc(CN2CCCCC2)c1O | 96.3%
2 | CC(Oc1ccc(C(=O)O)cc1C(F)(F)F)c1ccc(Oc2ccccc2)cn1 (centres undefined) | 101%
3 | CN(C)CCN(Cc1ccccc1)c1ccc2ccccc2n1 | 89.7%
4 | CNC(=O)N/N=C/c1ccc([N+](=O)[O-])o1 | 66.4%
5 | Cc1ccc(/C=C(\C#N)n2nnc3cc(F)c(F)cc32)cc1 | -1.91% (active)
6 | CC/C=C\C[C@H](O)C/C=C1/C(=O)C=C[C@@H]1C/C=C\CCCC(N)=O | -30.9% (active)
7 | COc1cccc2ccc(CC(O)(c3ccccc3)c3ccccc3)nc12 | 95.8%
8 | Nc1c(C(=O)Nc2ccnc3ccccc23)sc2nc3c(cc12)CN(Cc1ccccc1)CC3 | 32.7%
9 | C=CCn1c(C)nc2cc(Nc3nc(Cl)nc4ccccc34)ccc21 | 84.1%
10 | COc1cc(/C=C/C(=O)CC(=O)/C=C/c2ccc(OC(=O)CCNC34CC5CC(CC(C5)C3)C4)c(OC)c2)ccc1OC(=O)CCNC12CC3CC(CC(C3)C1)C2 | -24% (active)
11 | O=C(CCl)N1CCN(C/C=C/c2ccccc2)CC1 | 102%
12 | COc1cc2cc(Oc3ccc(NC(=O)Nc4ccc(Cl)c(Cl)c4)cc3)c(C)nc2cc1OCCN1CCCCC1 | 44.1%
13 | CC1=C([Se]CC(OC(=O)[C@@H](CSSC(C)(C)C)NC(=O)OC(C)(C)C)C(=O)NC(C)(C)C)C(=O)c2ccccc2C1=O (some centres undefined) | -2.66% (active)
14 | Clc1nc(Cl)c2ncn(CCOCCn3cnc4c(Cl)nc(Cl)nc43)c2n1 | -70.6% (active)
15 | O=C(CN1C(=O)S/C(=C\C(Cl)=C\c2ccccc2)C1=O)NC1C=CS(=O)(=O)C1 (centres undefined) | -5.2% (active)
16 | CCN(CCNc1ccc(C)c2sc3ccccc3c(=O)c12)CC(C)(C)O | 43.5%
17 | CCOC(=O)[C@H](CSSc1ncnc2cc[nH]c12)NC(=O)[C@@H](C)c1ccc2cc(OC)ccc2c1 | 7.65% (active)
18 | O=C(NNC(=O)c1ccc(NC(=O)c2ccccn2)cc1)Nc1ccc([N+](=O)[O-])cc1 | 97.9%
19 | Cc1ccc(C)c(-n2c(-c3ccc(Br)cc3)csc2=NC(=O)c2ccccc2F)c1 | -21.6% (active)
20 | CCOC(=O)Nc1ccc2c(c1)C(=O)N(CC)c1ccccc1O2 | -17% (active)

Row | Structure (SMILES) | growth
21 | C=C(C[n+]1ccccc1)[C@@H]1CC[C@]2(C(=O)OC)CC[C@]3(C)[C@H](CC[C@@H]4[C@@]5(C)CC[C@H](O)C(C)(C)[C@@H]5CC[C@]43C)[C@@H]12 | 93.5%
22 | CCCc1n(Cc2ccc3ccccc3n2)cc[n+]1Cc1ccc2ccccc2c1 | -53.7% (active)
23 | COc1cccc2c1C(=O)c1c(O)c3c(c(O)c1C2=O)C[C@@](O)(C(=O)CO)C[C@@H]3O[C@H]1C[C@H](N)[C@@H](O)[C@H](C)O1 | 3.13% (active)
24 | C=C1CCC2C3(C)COC(c4c(OC)cccc4OC)OC3CCC2(C)C1C/C=C1/C(=O)OCC1O (centres undefined) | 29.4%
25 | O=C(O)c1ccc(-n2cc(/C=N/Nc3ccccc3F)c(-c3ccc(O)cc3)n2)cc1 | 45%
26 | CN(C)c1ccc(/C=C/c2cc[n+](C)c(/C=C/c3ccc(N(C)C)cc3)c2)cc1 | -56.3% (active)
27 | Nc1ccc(Cl)c2c(=O)c3ccccc3[nH]c12 | 63.7%
28 | CCC(=O)Nc1cc2c(cc1Cl)-c1ccccc1C2 | 39.4%
29 | N#C/C(=C\c1ccc([N+](=O)[O-])s1)c1nc2cc(Br)ccc2s1 | 17.7%
30 | Cc1[nH]c2ccc(F)cc2c1CCNC(=O)C1CCN(C(=O)c2ccc(-c3ccccc3)cc2)CC1 | 55.3%
31 | CCN1CCN(CC(=O)Nc2nc3ccc(NCc4ccc(F)cc4)cc3s2)CC1 | 96.4%
32 | Fc1ccc(-c2nnc(-c3c(-c4ccc(F)cc4)nc4ccccn34)o2)cc1 | 103%
33 | O=C1Nc2c(ccc(Cl)c2Cl)/C1=C/c1cc(Br)c(O)c(Br)c1 | 33%
34 | O=C1/C=C/[C@@H](O)[C@@H]2C[C@@H](O)C[C@H]2/C=C/CCC[C@@H](C(F)(F)F)O1 | 104%
35 | O=C(NN(C(=O)c1ccccc1)c1cccs1)c1ccccc1 | 101%
36 | COc1cccc(C2C(C#N)=C(N)Oc3cc(OCCCCCC[P+](c4ccccc4)(c4ccccc4)c4ccccc4)ccc32)c1 (centres undefined) | -39.6% (active)
37 | NC1=NN=C(N)C1=Cc1cc2ccccc2n2nnnc12 | 96.8%
38 | COc1cc(/C=C2\COc3ccc(O)cc3C2=O)cc(OC)c1 | 18.4%
39 | Cc1ccc(C2CC(c3cccc(Nc4ccncc4)c3)=Nc3c(N)nc(N)nc3N2)cc1 (centres undefined) | 33.7%
